We go through 40 molecules from PubChem BioAssay (NCI).

This is part of a sample that, as a whole, favours compounds with a hit. Of some 83,000 tested, about 20% had one in any assay.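 Compound tested at a single concentration for 48 hours in 96-well plates; a percent growth value below 10 was scored as active.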 The source made the active and inactive calls.

In the test the test system is A498 renal. As to the kind of experiment: NCI-60 one-dose screen, 48 h (100 = growth as untreated, 0 = no growth, -100 = all killed). As to conditions: 10 µM unless noted. The protocol: Growth inhibition of the A498 human tumor cell line is measured as a screen for anti-cancer activity. Cells are grown in 96 well plates and exposed to the test compound for 48 hours. Compounds are tested at a single concentration, which is 10^-5 M for most compounds. The reported endpoint is percent growth (GI% or GIPRCNT), where numbers from 0 - 100% represent growth inhibition, and numbers from -100% - 0 represent cell death. For example, a value of 40 represents 60% growth inhibition. A value of 0 means no net growth occurred over the course of the experiment. A value of -40 indicates 40% of cells at the beginning of the experiment died by the end of the experiment. A value of -100 means all cells are dead at the end of the experiment.
NCI-60 Human Tumor Cell Lines Screen was performed using the standard one-dose NCI protocol, which is described in more detail at https://dtp.cancer.gov/discovery_development/nci-60/default.htm.
Compounds with GIPRCNT values below 10 were considered active. Activity score was based on GIPRCNT using the following formula: […]
Score is 0 for GIPRCNT values of 100 or above, 50 for GIPRCNT values of 0, and 100 for GIPRCNT values of -100.
For `O=c1[nH]c(Cl)nc2c1cnn2-c1ccccc1`, the growth was 84.1% (inactive). Consider `CCOC(=O)c1c(C)c(C(=O)OCC)n(C)c1C`, for which the growth was 83.9% (inactive). The value for `CCC(CCC(C)C1CCC2C3CC=C4CC(O)CCC4(C)C3CCC12C)C(C)C` (stereo not given) (tested in a mixture with another compound) was 104% (inactive); that for `CCCCCCCC1(C)NC(=O)NC1=O` (stereo not given) was 103% (inactive).

In the case of `CO[C@H]1/C=C/O[C@@]2(C)Oc3c(C)c(O)c4c(O)c(c(/C=N/N5C(C)CN(Cc6ccccc6)CC5C)c(O)c4c3C2=O)NC(=O)/C(C)=C\C=C\[C@H](C)[C@H](O)[C@@H](C)[C@@H](O)[C@@H](C)[C@H](OC(C)=O)[C@@H]1C` (stereo not given in full), the growth is 96.1% (inactive). For `ClC1=C(Cl)C(Cl)=C(Cl)C1=Cc1ccc(Cl)cc1`, the growth was 27.2% (inactive). With `C[n+]1ccc(Nc2ccc(NC(=O)c3ccc(Nc4cc[n+](C)c5ccc(N)cc45)cc3)cc2)cc1`, the growth was 93.9% (inactive).

For the molecule `CCN(CC)CCNc1ccc(Cl)cc1Cl`, the growth was 103% (inactive). For the molecule `COc1ccc(-c2c3c(nn2-c2ccc(N)cc2)CCc2cnoc2-3)cc1OC`, the growth was 85.3% (inactive).

For the molecule `CCCc1cc(=O)n2c(C(=O)Nc3ccccc3OC)c(C(=O)Nc3ccc(F)cc3)sc2n1`, the growth is 90% [30 µM] (inactive).

For the molecule `CCC(C)CC(C)C(=O)c1c(O)ccn(O)c1=O` (stereo not given), the growth was 115% (inactive). In the case of `COc1ccc(Nc2nccc(N3CCN(c4c5ccc(Cl)cc5nc5ccc(OC)cc45)CC3)n2)cc1`, the growth was 62.9% (inactive). In the case of `O=C(CN1CCCCC1)Sc1nnc2sc3ccccc3n12`, the growth is 107% (inactive). With `O=C(/C=C/c1cccnc1)NCCCCC1CCCN(C(=O)c2ccccc2)C1` (stereo not given), the growth was 101% (inactive). In the case of `CCOC(=O)C1=C(COCCN)NC(C)=C(C(=O)OC)C1c1ccccc1Cl` (stereo not given), the growth is 62.4% (inactive). With `CN(C(=O)c1ccccc1)N(C)C(=O)c1ccccc1`, the growth was 100% (inactive). The value for `COc1cc2c(cc1OC)C1CCN3C(=O)CCC3N1CC2` (stereo not given) was 104% (inactive); that for `C/C(=N/N=C(N)N)c1ccc(Cl)cc1` was 188% (inactive).

Consider `CC(C)C(=O)Cc1cnccn1`, for which the growth was 101% (inactive). Turning to `COc1cc(/C=C2\CCC/C(=C\c3ccc(OCC4CO4)c(OC)c3)C2=O)ccc1OCC1CO1` (stereo not given), the growth was 63.9% (inactive).

Consider `O=C(Nc1ccc(Oc2ccc(NC(=O)Nc3ccc([N+](=O)[O-])cc3)cc2)cc1)Nc1ccc([N+](=O)[O-])cc1`, for which the growth is 13% (inactive). Next, `Cc1cccc(Cl)c1NC(=O)c1ccc2nc(NC(=O)NC3CC(C)(C)NC(C)(C)C3)sc2c1`: 89% (inactive); `CN(C)c1ccc(/C=C(\C#N)c2nc3ccccc3c(=O)[nH]2)cc1`: 90.7% (inactive); `CSC1=Nc2c(c(C)c(-c3ccccc3)n2CCCN2CCCCC2)C2=NC(=O)C[C@H](C)N12`: 80.8% (inactive). For `CCOC(=O)/C=C(/C)Sc1cc(O)c2ccccc2c1O`, the growth was 124% (inactive). As to `Cc1cc(CC(=O)O)n(C)c1C(=O)c1ccc(Cl)cc1`, the growth was 123% (inactive). As for `Cc1cc(NC(=O)Nc2cc(Cl)ccc2C)no1`, the growth was 133% (inactive). For `CCCCCCOc1ccc(/C=N/NC(N)=S)cc1`, the growth was 99.7% (inactive). Turning to `C=Cc1nn2c(CCC(=O)c3nc4ccccc4[nH]3)nnc2s1`, the growth is 135% (inactive). As for `Fc1ccc(-c2nnc(/C=C/c3cn(-c4ccccc4)nc3-c3ccccc3)o2)cc1`, the growth is 111% (inactive). Next, `COc1ccc2c(c1)C(=O)/C(=C/c1cccc(OCC(=O)c3ccccc3)c1)CC2`: 89.2% (inactive). Turning to `COc1ccc(COC(C)=O)cc1`, the growth is 88.7% (inactive). The value for `COc1ccc2nc3cc(Cl)ccc3c(N3CCN(c4ccnc(Nc5ccc(F)cc5)n4)CC3)c2c1` was 51.1% (inactive); that for `COc1cc(C2NC(c3ccc(Cl)cc3)C(C)C(=NC(=O)c3cnccn3)C2C)cc(OC)c1OC` (stereo not given) was 112% (inactive); that for `N#CCNc1ccccc1N` was 104% (inactive). The value for `COC(=O)[C@]1(CCSC)N[C@H](c2cn(-c3ccccc3)nc2C)[C@@H]2C(=O)N(c3ccccc3)C(=O)[C@@H]21` was 93% (inactive); that for `O=C(/C=C/c1cc2ccccc2[nH]c1=O)c1ccc(Cl)cc1` was 13.7% (inactive). The value for `COc1cccc2c1O/C(=C\c1c([N+](=O)[O-])ncn1C)C2=O` was 100% (inactive). As to `CN(C)CCCN1c2nc3ccccc3cc2Sc2cc3ccccc3nc21`, the growth was -5.96% (active). For `Cc1nn(-c2ccc(Cl)cc2)c2nc3c(nc12)c(=O)oc1ccccc13`, the growth is 95% (inactive).
